Test results from the supplement of paper PMC10849652.
The full data set covers some 8,800 targets. This sample favours those with a hit. About 0.5% of all pairs of compound and target were hits.

Columns and labels:
Test in all cases: log2 fold change, soluble protein after heating vs DMSO (PISA); higher = thermal stabilisation; K562 lysate, 10 uM; active = over 0.2 and 3.5 SD of the protein, either way, in both replicates (recomputed)
[1] = compound: C1=CC=C(C=C1)[C@H](COC2=CC3=C(C=C2)NC(=O)N3)NC(=O)C4=CC=CN(C4=O)CC5=CC(=C(C=C5)F)F
Summary of the method: (§1)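 Pellets of K562 cells were dounce-homogenised in PBS pH 7.4 with 1 mM MgCl2, and the crude extract was held at 1 mg/mL protein for a 30 min treatment with 10 μM compound. Aliquots were heated for 3 min over 48°C-58°C and pooled before NP-40 was added to 0.5% at 4°C. The supernatant from 21,000xg for 90 min was quantified by TMTpro 16plex LC-MS/MS with channel sums equalised. Values are reported from duplicates as log-two fold change in thermal stability relative to solvent controls.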

[2] = compound: CC1=C(SC2=C1C(=N[C@H](C3=NN=C(N32)C)CC(=O)N)C4=CC=C(C=C4)Cl)C
Summary of the method: as §1

[3] = compound: CC1=C2C(=CC=C1)N=C(N(C2=O)C3=CC=CC=C3C)CN4C=NC5=C(N=CN=C54)N
Summary of the method: as §1

[4] = compound: Cc1sc2c(c1C)C(c1ccc(Cl)cc1)=N[C@@H](CC(=O)OC(C)(C)C)c1nnc(C)n1-2
Summary of the method: as §1

[5] = compound: c1ccc([C@@H]2C[C@H]2NC2CCNCC2)cc1
Summary of the method: as §1

Measured: log2 fold change

ERLIN2 (UniProt O94905)
UniProt O94905, sequence (O94905 whole entry, looked up): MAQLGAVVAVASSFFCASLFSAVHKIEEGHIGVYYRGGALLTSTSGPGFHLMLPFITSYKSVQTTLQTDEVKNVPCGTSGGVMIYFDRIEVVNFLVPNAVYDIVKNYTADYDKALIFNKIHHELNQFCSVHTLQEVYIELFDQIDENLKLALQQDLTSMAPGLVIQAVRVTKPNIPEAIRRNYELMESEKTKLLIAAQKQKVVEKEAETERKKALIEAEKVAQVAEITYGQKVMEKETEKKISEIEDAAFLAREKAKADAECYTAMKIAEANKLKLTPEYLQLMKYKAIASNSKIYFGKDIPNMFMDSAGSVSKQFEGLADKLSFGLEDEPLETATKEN
inactive: [1] 0.009 | [2] -0.007 | [3] 0.016 | [4] -0.126 | [5] 0.143

ENO1 isoform 2 (UniProt P06733)
inactive: [1] 0.068 | [2] -0.145 | [3] 0.033 | [4] -0.062 | [5] -0.143

ETFRF1 (UniProt Q6IPR1)
UniProt Q6IPR1, sequence (Q6IPR1 whole entry, looked up): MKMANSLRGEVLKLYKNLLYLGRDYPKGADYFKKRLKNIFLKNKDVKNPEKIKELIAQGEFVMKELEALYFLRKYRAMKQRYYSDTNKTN
inactive: [1] 0.021 | [2] 0.058 | [3] -0.031 | [4] -0.02 | [5] 0.066

EWSR1 (UniProt H7BY36)
inactive: [1] -0.079 | [2] -0.06 | [3] 0.091 | [4] -0.058 | [5] 0.061

EXOC3 (UniProt O60645)
inactive: [1] -0.026 | [2] -0.019 | [3] 0.053 | [4] -0.017 | [5] 0.08

DUSP22 isoform 2 (UniProt Q9NRW4)
inactive: [1] 0.05 | [2] -0.068 | [3] 0.038 | [4] 0.099 | [5] -0.028

ECH1 (UniProt Q13011)
inactive: [1] -0.059 | [2] 0.008 | [3] -0.006 | [4] -0.026 | [5] 0.012

EXOC1 (UniProt Q9NV70)
inactive: [1] -0.011 | [2] 0.032 | [3] 0.013 | [4] 0.02 | [5] 0.068

FREM2 (UniProt Q5SZK8)
inactive: [1] 0 | [2] 0.074 | [3] 0.003 | [4] -0.133 | [5] -0.212

GCDH (UniProt Q92947)
inactive: [1] 0.034 | [2] -0.032 | [3] -0.022 | [4] -0.008 | [5] -0.004

GABPB1 isoform 3 (UniProt Q06547)
inactive: [1] 0.039 | [2] 0.052 | [3] -0.017 | [4] -0.024 | [5] -0.025

GDPD1 (UniProt Q8N9F7)
inactive: [1] -0.047 | [2] 0.018 | [3] 0.117 | [4] 0.024 | [5] -0.036

EED, A0A5F9ZI63
inactive: [1] 0.022 | [2] -0.01 | [3] 0.027 | [4] -0.007 | [5] -0.011

FIBP (UniProt O43427)
inactive: [1] -0.018 | [2] 0 | [3] -0.044 | [4] -0.027 | [5] -0.002

EDARADD (UniProt Q8WWZ3)
inactive: [1] 0.074 | [2] -0.088 | [3] -0.032 | [4] -0.037 | [5] 0.064

FANCD2 isoform 1 (UniProt Q9BXW9)
inactive: [1] -0.002 | [2] 0.039 | [3] 0.012 | [4] -0.018 | [5] -0.054

GGT7 (UniProt Q9UJ14)
inactive: [1] -0.138 | [2] 0.017 | [3] 0.103 | [4] -0.015 | [5] -0.048

FAM118B (UniProt Q9BPY3)
inactive: [1] -0.025 | [2] -0.062 | [3] -0.01 | [4] -0.018 | [5] 0.01

FIGNL1 (UniProt Q6PIW4)
inactive: [1] -0.033 | [2] 0.01 | [3] 0.028 | [4] 0.051 | [5] 0.085

DTWD1 (UniProt Q8N5C7)
UniProt Q8N5C7, sequence (Q8N5C7 whole entry, looked up): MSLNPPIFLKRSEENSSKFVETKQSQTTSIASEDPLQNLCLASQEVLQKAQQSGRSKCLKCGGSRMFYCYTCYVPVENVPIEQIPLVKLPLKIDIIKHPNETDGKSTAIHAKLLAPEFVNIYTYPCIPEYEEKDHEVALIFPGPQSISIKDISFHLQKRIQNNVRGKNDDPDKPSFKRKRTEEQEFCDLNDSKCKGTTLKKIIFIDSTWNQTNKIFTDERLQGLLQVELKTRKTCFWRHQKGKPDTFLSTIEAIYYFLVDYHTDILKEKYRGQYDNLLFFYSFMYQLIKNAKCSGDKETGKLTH
inactive: [1] -0.003 | [2] 0.075 | [3] -0.004 | [4] 0.039 | [5] 0.095

FMNL1 isoform 3 (UniProt O95466)
inactive: [1] 0.104 | [2] -0.01 | [3] 0.057 | [4] 0.027 | [5] 0.082

FNTB (UniProt P49356)
UniProt P49356, sequence (P49356 whole entry, looked up): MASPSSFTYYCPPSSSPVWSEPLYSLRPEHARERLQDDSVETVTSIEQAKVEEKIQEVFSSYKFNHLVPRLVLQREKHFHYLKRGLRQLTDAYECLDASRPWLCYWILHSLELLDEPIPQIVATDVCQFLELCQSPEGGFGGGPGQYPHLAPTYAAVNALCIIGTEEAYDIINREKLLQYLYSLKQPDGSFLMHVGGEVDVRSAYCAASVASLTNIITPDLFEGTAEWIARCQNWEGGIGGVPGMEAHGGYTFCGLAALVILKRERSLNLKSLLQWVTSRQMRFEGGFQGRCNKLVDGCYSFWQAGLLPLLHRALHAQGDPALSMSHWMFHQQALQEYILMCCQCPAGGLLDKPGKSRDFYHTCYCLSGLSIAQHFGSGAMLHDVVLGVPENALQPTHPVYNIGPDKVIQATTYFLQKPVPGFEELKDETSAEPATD
inactive: [1] 0.023 | [2] 0.135 | [3] 0.015 | [4] -0.008 | [5] 0.038

FDX2 (UniProt Q6P4F2)
inactive: [1] -0.039 | [2] 0.021 | [3] -0.012 | [4] 0.062 | [5] -0.05

FTSJ3 (UniProt Q8IY81)
inactive: [1] 0.022 | [2] -0.051 | [3] -0.007 | [4] -0.003 | [5] 0.083

FLAD1 (UniProt Q8NFF5)
inactive: [1] 0.006 | [2] 0.032 | [3] 0.011 | [4] 0.017 | [5] 0.022

FNBP1L (UniProt Q5T0N5)
UniProt Q5T0N5, sequence (Q5T0N5 whole entry, looked up): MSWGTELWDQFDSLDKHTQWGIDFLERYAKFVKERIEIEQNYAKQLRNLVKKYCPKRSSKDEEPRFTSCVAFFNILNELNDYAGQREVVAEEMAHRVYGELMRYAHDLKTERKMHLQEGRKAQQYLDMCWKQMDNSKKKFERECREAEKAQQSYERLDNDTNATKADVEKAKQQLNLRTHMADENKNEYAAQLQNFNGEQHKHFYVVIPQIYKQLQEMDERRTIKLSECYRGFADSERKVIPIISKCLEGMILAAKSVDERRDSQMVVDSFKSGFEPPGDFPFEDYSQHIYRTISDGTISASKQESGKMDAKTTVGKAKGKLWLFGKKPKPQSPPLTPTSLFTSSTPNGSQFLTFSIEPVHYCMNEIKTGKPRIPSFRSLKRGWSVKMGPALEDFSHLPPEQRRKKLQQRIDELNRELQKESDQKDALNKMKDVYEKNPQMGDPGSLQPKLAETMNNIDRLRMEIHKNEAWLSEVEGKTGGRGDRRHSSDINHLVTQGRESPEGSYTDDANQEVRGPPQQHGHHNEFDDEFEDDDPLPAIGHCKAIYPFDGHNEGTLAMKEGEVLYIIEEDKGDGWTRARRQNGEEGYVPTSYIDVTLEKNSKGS
inactive: [1] -0.082 | [2] -0.009 | [3] 0.012 | [4] -0.032 | [5] 0.029

EIF2AK2 (UniProt P19525)
inactive: [1] 0.01 | [2] -0.002 | [3] -0.027 | [4] 0.216 | [5] 0.03

EGLN1 (UniProt Q9GZT9)
inactive: [1] 0.095 | [2] -0.023 | [3] -0.01 | [4] -0.038 | [5] -0.007

FADS1, A0A0A0MR51
inactive: [1] 0.071 | [2] -0.019 | [3] -0.027 | [4] -0.035 | [5] 0.013

ENO1, A0A2R8YEM5
inactive: [1] 0.026 | [2] -0.096 | [3] -0.048 | [4] -0.028 | [5] -0.21

DSN1 (UniProt Q9H410)
inactive: [1] -0.012 | [2] 0.053 | [3] 0.019 | [4] -0.013 | [5] 0.02

FARSB (UniProt Q9NSD9)
inactive: [1] -0.014 | [2] 0.036 | [3] -0.004 | [4] 0.02 | [5] 0.052

EXOC4 (UniProt Q96A65)
inactive: [1] -0.001 | [2] 0.009 | [3] 0.016 | [4] 0.063 | [5] 0.054

FECH isoform 2 (UniProt P22830)
inactive: [1] 0.06 | [2] -0.101 | [3] -0.126 | [4] -0.229 | [5] -0.092

GAPDH (UniProt P04406)
inactive: [1] 0.004 | [2] 0.008 | [3] -0.018 | [4] 0.008 | [5] 0.052

GIGYF2 (UniProt Q6Y7W6)
UniProt Q6Y7W6, sequence (Q6Y7W6 whole entry, looked up): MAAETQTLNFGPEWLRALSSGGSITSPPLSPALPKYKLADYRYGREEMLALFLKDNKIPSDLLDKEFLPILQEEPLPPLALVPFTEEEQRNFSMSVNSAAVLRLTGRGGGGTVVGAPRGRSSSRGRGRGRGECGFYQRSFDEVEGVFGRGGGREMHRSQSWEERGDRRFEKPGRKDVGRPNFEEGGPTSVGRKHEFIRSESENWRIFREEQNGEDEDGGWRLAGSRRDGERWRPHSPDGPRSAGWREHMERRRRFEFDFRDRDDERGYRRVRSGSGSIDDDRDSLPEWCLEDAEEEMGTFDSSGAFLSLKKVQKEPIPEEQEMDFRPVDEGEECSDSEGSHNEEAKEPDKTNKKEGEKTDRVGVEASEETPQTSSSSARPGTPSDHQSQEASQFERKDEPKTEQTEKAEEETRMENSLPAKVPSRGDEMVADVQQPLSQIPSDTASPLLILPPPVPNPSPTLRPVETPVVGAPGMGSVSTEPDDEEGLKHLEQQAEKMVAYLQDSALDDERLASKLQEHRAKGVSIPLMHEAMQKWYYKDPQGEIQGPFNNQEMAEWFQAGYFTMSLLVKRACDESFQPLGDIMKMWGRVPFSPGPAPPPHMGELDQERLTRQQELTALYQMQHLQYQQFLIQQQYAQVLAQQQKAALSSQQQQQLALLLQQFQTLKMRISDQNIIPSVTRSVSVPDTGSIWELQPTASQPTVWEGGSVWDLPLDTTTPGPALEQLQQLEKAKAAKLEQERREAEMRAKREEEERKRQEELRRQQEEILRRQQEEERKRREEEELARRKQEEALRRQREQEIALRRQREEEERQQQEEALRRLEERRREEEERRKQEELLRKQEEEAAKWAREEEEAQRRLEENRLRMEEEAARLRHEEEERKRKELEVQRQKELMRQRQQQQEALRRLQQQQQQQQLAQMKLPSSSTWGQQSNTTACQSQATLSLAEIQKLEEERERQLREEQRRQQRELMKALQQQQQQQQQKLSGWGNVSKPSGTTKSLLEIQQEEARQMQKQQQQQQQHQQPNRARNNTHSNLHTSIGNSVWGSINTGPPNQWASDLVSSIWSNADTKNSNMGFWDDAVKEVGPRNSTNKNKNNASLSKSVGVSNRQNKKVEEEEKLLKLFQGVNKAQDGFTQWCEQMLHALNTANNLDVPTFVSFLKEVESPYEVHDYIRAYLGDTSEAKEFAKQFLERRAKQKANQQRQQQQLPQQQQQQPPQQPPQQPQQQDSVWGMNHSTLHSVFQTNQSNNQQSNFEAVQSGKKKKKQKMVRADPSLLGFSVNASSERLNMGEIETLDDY
inactive: [1] 0.047 | [2] -0.054 | [3] 0.011 | [4] -0.076 | [5] 0.033

FASTKD5 (UniProt Q7L8L6)
UniProt Q7L8L6, sequence (Q7L8L6 whole entry, looked up): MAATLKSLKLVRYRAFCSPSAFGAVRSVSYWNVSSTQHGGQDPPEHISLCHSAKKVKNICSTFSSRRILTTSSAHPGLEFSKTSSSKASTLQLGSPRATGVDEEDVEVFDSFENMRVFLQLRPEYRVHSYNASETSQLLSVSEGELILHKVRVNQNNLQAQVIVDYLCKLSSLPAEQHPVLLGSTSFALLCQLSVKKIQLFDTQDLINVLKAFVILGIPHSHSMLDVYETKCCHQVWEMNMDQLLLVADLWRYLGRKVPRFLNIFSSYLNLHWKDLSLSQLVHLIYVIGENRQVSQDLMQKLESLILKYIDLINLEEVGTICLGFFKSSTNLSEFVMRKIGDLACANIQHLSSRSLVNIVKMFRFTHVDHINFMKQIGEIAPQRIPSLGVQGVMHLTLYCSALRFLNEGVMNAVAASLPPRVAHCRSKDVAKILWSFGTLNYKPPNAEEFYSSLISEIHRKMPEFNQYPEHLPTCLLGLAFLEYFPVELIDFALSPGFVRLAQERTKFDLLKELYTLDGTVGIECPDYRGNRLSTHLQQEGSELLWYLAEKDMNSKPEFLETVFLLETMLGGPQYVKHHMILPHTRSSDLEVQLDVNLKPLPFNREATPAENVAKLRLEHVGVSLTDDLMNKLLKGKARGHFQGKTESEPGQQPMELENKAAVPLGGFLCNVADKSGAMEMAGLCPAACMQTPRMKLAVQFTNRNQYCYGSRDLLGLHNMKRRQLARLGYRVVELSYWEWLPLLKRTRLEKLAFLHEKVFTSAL
inactive: [1] -0.168 | [2] -0.056 | [3] -0.024 | [4] -0.002 | [5] 0.133

ENSA isoform 3 (UniProt O43768)
inactive: [1] 0.037 | [2] -0.027 | [3] -0.024 | [4] -0.008 | [5] 0.02

ESRRA (UniProt P11474)
inactive: [1] 0.204 | [2] -0.018 | [3] 0.029 | [4] 0.046 | [5] 0.264

FBXO9 (UniProt Q9UK97)
inactive: [1] -0.07 | [2] -0.112 | [3] -0.002 | [4] 0.089 | [5] 0.095

FXR2 (UniProt P51116)
inactive: [1] -0.021 | [2] -0.011 | [3] 0.032 | [4] -0.014 | [5] 0.054

GFPT1 (UniProt Q06210)
inactive: [1] -0.021 | [2] -0.001 | [3] 0.021 | [4] 0.019 | [5] 0.058

GABPB1 (UniProt Q06547)
inactive: [1] 0.044 | [2] -0.013 | [3] -0.04 | [4] -0.001 | [5] 0.132

FOXK1 (UniProt P85037)
inactive: [1] 0.022 | [2] 0.017 | [3] -0.001 | [4] 0.032 | [5] -0.009

FAM83A (UniProt Q86UY5)
inactive: [1] 0.065 | [2] -0.023 | [3] 0.063 | [4] 0.11 | [5] -0.039

DVL2 (UniProt O14641)
inactive: [1] -0.012 | [2] -0.01 | [3] 0.032 | [4] 0.098 | [5] -0.017

ELF2 (UniProt Q15723)
inactive: [1] -0.162 | [2] -0.074 | [3] 0.044 | [4] -0.005 | [5] 0.013

FAM118A (UniProt Q9NWS6)
inactive: [1] -0.028 | [2] -0.033 | [3] -0.021 | [4] -0.108 | [5] -0.015

FKBP1A (UniProt P62942)
UniProt P62942, sequence (P62942 whole entry, looked up): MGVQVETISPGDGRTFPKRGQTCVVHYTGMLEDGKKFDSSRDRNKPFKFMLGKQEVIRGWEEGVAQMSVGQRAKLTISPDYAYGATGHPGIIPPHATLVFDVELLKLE
inactive: [1] 0.011 | [2] -0.134 | [3] -0.069 | [4] -0.01 | [5] -0.214

ESPL1 (UniProt Q14674)
inactive: [1] 0.016 | [2] 0.129 | [3] 0.251 | [4] 0.136 | [5] 0.077

FBLL1 (UniProt A6NHQ2)
UniProt A6NHQ2, sequence (A6NHQ2 whole entry, looked up): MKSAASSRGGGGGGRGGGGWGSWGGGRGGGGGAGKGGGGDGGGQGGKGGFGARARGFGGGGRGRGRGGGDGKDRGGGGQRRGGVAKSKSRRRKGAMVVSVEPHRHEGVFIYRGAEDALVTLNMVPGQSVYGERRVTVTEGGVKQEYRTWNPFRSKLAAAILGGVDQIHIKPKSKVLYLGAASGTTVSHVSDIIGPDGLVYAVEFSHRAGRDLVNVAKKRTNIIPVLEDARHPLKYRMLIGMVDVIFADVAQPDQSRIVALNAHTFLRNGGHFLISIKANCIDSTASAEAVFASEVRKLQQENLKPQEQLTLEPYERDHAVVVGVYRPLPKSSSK
inactive: [1] -0.017 | [2] 0.013 | [3] 0.037 | [4] -0.002 | [5] -0.062

FBRSL1, A0A3B3IRR3
inactive: [1] 0.002 | [2] 0.005 | [3] -0.021 | [4] 0.02 | [5] -0.028

EEF1AKNMT (UniProt Q8N6R0)
UniProt Q8N6R0, sequence (Q8N6R0 whole entry, looked up): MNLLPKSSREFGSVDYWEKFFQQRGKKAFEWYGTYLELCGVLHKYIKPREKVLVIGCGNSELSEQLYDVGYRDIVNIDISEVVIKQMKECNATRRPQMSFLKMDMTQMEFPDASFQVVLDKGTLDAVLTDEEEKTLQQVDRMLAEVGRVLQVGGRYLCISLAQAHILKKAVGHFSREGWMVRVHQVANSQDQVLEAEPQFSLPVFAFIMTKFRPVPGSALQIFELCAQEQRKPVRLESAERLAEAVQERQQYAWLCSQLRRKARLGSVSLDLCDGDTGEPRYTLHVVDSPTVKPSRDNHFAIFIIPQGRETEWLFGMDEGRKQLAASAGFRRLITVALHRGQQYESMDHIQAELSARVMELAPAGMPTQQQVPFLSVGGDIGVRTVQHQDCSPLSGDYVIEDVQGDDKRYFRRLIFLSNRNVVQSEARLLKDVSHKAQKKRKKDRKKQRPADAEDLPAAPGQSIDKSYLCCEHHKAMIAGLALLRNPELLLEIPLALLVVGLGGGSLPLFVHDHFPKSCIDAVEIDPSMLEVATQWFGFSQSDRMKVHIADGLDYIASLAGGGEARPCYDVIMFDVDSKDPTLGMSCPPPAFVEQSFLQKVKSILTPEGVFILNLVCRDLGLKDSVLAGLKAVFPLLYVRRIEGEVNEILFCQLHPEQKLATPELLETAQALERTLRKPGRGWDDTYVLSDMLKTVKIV
inactive: [1] -0.012 | [2] -0.073 | [3] 0.013 | [4] 0.018 | [5] 0.042
